In ChEMBL document CHEMBL3988442, “University of Dundee, Small-Polar-MMV Screening Library” (2021):
For some assays here: Entries with a potency or affinity are not part of this list.

Tests used:
Design in all cases: scale not given: direction of the effect not stated beside the values
[1] = target: Protein translocase subunit SecA (Escherichia coli (strain K12)) (UniProt P10408); experiment: Assay to Identify E. coli SecA ATPase Inhibitors; format: functional; conditions: 30 µM
[2] = target: T1, Ubiquitin-activating enzyme e1, putative (Leishmania donovani (strain BPK282A1)) (UniProt E9BSI1); experiment: Leishmania donovani Ubiquitin Activating Enzyme (LdE1); format: functional; conditions: 30 µM
T1 sequence (whole entry): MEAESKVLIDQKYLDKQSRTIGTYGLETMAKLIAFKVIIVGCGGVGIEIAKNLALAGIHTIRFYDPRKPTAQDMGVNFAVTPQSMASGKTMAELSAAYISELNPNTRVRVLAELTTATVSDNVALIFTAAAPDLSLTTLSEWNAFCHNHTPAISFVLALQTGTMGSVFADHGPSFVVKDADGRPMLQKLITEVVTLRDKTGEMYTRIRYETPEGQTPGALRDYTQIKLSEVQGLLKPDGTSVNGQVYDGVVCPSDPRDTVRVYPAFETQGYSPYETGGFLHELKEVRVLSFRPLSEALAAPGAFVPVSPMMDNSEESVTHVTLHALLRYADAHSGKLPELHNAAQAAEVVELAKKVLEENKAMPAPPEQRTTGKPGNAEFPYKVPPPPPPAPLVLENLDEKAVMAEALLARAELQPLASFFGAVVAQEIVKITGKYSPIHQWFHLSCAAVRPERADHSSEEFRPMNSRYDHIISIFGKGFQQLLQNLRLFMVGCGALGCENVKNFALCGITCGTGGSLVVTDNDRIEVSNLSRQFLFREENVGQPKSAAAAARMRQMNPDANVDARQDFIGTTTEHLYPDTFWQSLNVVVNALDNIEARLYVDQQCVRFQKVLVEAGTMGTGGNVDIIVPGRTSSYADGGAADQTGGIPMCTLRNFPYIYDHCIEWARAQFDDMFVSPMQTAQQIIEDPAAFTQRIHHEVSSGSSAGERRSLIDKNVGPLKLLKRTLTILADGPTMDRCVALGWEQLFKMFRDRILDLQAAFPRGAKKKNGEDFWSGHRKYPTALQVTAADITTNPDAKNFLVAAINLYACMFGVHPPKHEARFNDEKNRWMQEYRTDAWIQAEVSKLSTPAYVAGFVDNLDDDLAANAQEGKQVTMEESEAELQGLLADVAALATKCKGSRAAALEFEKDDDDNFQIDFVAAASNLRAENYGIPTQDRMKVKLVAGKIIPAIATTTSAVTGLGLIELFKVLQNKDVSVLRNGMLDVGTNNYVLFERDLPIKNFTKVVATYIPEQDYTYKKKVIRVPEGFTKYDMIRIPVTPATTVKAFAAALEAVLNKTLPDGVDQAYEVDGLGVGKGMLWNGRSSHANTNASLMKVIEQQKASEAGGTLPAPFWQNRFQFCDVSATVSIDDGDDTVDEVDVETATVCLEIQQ

[3] = target: AMP-activated protein kinase, AMPK (Homo sapiens) (UniProt P54646+O43741+P54619+Q9UGJ0+Q9Y478+Q13131+Q9UGI9); experiment: AMP-dependent Kinase enzyme assay. An in vitro enzyme assay that detects ADP turnover that is directly proportional to AMPK activity. This uses naive AMPK that is activated during the assay with MK-8722; format: functional; conditions: 30 µM
[4] = target: Sialic acid-binding Ig-like lectin 9 (Homo sapiens) (UniProt Q9Y336); experiment: Hs-Siglec9 ALPHAscreen SOP 20170721; conditions: 10 µM
[5] = test system: Trypanosoma cruzi; experiment: Trypanosoma cruzi phosphomannomutase and mannose-1-phosphate guanylyltransferase assay; format: functional; conditions: 10 µM
[6] = target: T2, Arginase-2, mitochondrial (Homo sapiens) (UniProt P78540); experiment: in vitro enzyme assay to detect the production of urea directly proportional to the activity of Arginase II; format: functional; conditions: 33.3 µM; further: in the data most compounds retested in dose-response had high values
T2 sequence (whole entry): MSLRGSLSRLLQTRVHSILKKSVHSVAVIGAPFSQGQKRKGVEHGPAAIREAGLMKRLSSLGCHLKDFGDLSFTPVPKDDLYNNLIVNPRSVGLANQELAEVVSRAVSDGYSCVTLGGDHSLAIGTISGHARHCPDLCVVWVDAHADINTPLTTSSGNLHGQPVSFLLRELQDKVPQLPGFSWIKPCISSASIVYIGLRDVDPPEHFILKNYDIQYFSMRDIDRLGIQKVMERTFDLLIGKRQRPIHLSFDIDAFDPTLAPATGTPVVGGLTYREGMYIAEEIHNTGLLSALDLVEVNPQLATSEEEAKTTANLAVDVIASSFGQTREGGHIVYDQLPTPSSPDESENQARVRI

[7] = target: T3, Proteasome subunit beta (Trypanosoma cruzi) (UniProt O96673); experiment: Trypanosoma cruzi proteasome chymotrypsin-like activity (TcProtChymo) assay.; further: in the data most compounds retested in dose-response had high values; format: functional; conditions: 9.37 µM
T3 sequence (whole entry): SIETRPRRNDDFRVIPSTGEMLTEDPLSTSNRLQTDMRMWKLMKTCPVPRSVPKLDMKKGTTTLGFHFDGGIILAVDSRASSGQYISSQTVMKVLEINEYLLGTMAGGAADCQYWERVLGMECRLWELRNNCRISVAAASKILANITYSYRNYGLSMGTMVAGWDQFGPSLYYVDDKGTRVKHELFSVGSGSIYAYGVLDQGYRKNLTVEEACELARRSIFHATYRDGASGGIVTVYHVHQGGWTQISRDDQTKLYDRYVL

[8] = species on record: Homo sapiens; experiment: To identify inhibition of the IFN signalling (Jak-Stat) pathway via expression of an eGFP reporter gene under the control of an IFN-stimulated response element (ISRE) containing MxA promoter.; format: functional; conditions: 30 µM
[9] = target: T4, Tyrosyl-tRNA synthetase, putative (Trypanosoma cruzi (strain CL Brener)) (UniProt Q4DSP6); experiment: Trypanosoma cruzi tyrosyl tRNA synthetase (TcYRS) _High Tyrosine SOP; format: functional; conditions: 30 µM; further: in the data most compounds retested in dose-response had high values
T4 sequence (whole entry): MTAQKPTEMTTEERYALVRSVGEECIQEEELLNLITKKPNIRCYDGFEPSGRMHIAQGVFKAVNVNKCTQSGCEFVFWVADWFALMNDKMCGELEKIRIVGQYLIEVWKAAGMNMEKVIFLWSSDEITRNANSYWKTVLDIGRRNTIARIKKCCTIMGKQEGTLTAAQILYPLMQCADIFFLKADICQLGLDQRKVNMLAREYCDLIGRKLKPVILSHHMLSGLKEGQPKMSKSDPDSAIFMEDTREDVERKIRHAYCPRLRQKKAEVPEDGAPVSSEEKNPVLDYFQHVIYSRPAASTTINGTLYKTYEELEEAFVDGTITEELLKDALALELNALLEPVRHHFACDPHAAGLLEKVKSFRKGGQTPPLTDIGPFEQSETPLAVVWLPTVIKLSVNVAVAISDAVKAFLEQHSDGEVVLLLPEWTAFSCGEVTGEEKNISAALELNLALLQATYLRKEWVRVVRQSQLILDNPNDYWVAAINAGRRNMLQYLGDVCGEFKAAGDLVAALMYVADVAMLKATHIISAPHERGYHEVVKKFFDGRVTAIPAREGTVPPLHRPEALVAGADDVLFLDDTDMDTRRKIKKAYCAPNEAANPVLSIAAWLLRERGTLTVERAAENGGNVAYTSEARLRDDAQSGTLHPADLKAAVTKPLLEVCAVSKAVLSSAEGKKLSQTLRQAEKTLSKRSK

[10] = target: T4, Tyrosyl-tRNA synthetase, putative (Trypanosoma cruzi (strain CL Brener)); experiment: Trypanosoma cruzi tyrosyl tRNA synthetase (TcYRS) SOP; format: functional; conditions: 30 µM
[11] = target: Chromo domain-containing protein 1 (Saccharomyces cerevisiae (strain ATCC 204508 / S288c) (Baker's yeast)) (UniProt P32657); experiment: ScCHD-1 Enzyme Inhibition Assay; format: functional; conditions: 30 µM; further: in the data most compounds retested in dose-response had high values
Chromo domain-containing protein 1 (Saccharomyces cerevisiae (strain ATCC 204508 / S288c) (Baker's yeast)), sequence (P32657 whole entry, the tested form may be a part): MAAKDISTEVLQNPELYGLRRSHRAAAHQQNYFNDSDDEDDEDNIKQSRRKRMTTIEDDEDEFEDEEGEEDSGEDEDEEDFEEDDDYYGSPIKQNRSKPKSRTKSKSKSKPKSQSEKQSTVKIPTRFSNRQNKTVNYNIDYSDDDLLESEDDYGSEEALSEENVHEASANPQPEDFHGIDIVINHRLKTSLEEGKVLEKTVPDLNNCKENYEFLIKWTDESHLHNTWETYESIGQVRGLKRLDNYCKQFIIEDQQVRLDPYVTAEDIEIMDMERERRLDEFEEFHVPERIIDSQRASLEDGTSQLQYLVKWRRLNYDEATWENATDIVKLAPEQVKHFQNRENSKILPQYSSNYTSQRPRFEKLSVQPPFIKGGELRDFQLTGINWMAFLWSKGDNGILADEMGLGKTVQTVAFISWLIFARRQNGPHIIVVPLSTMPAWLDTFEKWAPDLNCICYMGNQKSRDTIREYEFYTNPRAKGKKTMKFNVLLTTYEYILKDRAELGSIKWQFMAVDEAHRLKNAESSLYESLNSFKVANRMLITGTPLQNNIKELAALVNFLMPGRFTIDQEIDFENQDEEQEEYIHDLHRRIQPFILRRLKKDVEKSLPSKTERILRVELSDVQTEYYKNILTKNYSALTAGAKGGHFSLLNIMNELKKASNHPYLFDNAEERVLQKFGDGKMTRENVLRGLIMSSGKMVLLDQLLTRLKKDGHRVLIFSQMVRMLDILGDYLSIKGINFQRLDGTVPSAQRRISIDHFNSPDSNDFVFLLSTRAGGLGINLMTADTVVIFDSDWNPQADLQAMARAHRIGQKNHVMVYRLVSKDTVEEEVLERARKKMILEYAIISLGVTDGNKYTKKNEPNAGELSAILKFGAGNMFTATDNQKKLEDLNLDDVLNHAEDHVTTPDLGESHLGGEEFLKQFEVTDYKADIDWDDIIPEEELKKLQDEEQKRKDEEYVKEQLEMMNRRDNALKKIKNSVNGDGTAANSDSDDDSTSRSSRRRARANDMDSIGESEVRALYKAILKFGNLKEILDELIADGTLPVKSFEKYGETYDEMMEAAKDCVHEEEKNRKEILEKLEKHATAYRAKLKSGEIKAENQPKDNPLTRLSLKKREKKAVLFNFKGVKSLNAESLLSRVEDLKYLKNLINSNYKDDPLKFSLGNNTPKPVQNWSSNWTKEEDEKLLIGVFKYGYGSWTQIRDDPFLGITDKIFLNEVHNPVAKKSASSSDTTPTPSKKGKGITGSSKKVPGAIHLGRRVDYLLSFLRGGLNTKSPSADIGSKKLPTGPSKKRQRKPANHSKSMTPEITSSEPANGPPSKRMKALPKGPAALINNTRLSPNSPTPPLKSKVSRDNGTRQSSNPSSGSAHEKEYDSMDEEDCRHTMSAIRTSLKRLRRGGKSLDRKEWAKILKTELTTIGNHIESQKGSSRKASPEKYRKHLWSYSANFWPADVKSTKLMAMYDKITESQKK

Sialic acid-binding Ig-like lectin 9 (Homo sapiens), sequence (Q9Y336 whole entry): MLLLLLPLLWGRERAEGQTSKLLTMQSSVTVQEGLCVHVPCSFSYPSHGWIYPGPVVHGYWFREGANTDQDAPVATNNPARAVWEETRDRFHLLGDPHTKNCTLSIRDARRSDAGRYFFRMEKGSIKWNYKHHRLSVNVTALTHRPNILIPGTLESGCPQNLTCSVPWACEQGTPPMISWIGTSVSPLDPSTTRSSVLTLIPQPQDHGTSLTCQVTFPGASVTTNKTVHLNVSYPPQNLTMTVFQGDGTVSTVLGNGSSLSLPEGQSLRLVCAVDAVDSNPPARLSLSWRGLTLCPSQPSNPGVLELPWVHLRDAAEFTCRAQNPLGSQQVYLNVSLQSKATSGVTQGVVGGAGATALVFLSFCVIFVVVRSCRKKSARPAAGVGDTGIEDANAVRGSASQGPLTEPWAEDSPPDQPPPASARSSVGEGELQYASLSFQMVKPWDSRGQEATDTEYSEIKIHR
Protein translocase subunit SecA (Escherichia coli (strain K12)), sequence (P10408 whole entry): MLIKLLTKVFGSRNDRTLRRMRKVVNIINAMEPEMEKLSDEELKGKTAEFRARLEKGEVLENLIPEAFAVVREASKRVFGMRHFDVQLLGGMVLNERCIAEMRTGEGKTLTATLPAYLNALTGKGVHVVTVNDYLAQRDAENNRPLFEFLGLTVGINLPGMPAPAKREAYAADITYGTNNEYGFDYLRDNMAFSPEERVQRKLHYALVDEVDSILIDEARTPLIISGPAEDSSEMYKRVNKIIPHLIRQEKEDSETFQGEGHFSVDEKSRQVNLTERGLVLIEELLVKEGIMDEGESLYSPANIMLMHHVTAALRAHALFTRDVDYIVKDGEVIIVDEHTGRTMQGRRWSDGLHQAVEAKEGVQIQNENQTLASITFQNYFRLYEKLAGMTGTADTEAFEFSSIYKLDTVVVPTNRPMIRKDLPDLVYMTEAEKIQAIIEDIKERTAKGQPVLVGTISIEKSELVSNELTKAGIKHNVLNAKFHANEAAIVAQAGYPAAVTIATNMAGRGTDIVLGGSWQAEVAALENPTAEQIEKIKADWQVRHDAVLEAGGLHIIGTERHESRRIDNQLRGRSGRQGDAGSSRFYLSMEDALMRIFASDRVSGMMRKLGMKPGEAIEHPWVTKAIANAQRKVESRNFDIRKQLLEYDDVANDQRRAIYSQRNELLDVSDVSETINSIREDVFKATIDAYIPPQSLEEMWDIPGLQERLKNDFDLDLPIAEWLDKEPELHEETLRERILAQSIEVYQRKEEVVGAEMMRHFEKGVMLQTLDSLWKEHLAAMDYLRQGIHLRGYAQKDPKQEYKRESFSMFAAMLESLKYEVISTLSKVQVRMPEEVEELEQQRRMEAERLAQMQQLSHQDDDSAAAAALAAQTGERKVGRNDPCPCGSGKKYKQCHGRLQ

SMILES | Percent Effect [1] [%] | Percent Effect [2] [%] | Percent Effect [3] [%] | Percent Effect [4] [%] | Percent Effect [5] [%] | Percent Effect [6] [%] | Percent Effect [7] [%] | Percent Effect [8] [%] | Percent Effect [9] [%] | Percent Effect [10] [%] | Percent Effect [11] [%]
CCN(Cc1nc2c(cnn2C)c(=O)[nH]1)c1cccc(Cl)c1 | -2.52 | 10.4 | 4.11 | -5.62 | 1.27 | 0.632 | 14.3 | 16.2 | 1.91 | 14.1 | -9.43
CC(C)n1ccnc1CN1CCCN(C(=O)COC2CCCC2)CC1 | -2.6 | 3.8 | 6.6 | 4.27 | -1.74 | -2.8 | 4.29 | 2.51 | -1.04 | 2.53 | -6.72
CC(C)c1nn(C)c(N2CCOCC2)c1CNC(C)c1cccs1 (configuration not stated) | -3.9 | -13.2 | -6.19 | -4.57 | -2.71 | -1.08 | 1.44 | -28.8 | 11.3 | 18.5 | -4.62
COCCOc1ccc(NC(=O)C2CCC2)cn1 | -2.7 | 17.7 | 1.58 | -6 | 0.85 | 5.7 | 15.6 | -2.54 | 9.36 | 16.5 | -6.65
CCOc1cc(C(=O)N2CCCC(c3noc(C)n3)C2)ccn1 (configuration not stated) | -5.03 | 10.5 | -4.05 | 13.6 | -2.15 | -1.08 | 2.12 | -18.5 | 5.42 | 11.1 | -2.64
CCOCCCNC(=O)c1cn(CC)nc1C | -3.21 | 20 | -2.97 | -1.34 | 0.982 | 1.58 | 15.3 | 16.9 | 6.35 | 17.9 | -9.37
Cc1cc(C)c(CNC(=O)NCc2ccc3c(c2)CCC3)c(=O)[nH]1 | -1.46 | 10.5 | -2.73 | 4 | -3.38 | 4.6 | 6.85 | 4.84 | 5.39 | 0 | 0.252
c1cc(CNCc2ccnc(N3CCOCC3)c2)c2c(c1)OCCO2 | -3.35 | 5.41 | -12.3 | 26.3 | 8.31 | 15.1 | 6.27 | 15.7 | 1.07 | 16.1 | -5.85
COCc1n[nH]/c(=N/C(=O)COc2cnc(C)cc2O)s1 | -1.58 | -5.26 | 2.8 | 1.24 | -6.33 | -1.18 | 9.3 | -1.08 | 3.19 | 5.2 | -4.33
COc1ccc(CN2C[C@@H]3COC[C@]3(COc3cccnc3)C2)cc1 | -1.95 | 0 | 3.5 | -0.202 | 3.12 | -0.417 | 4.14 | -15.2 | 0 | 6.1 | -0.593
CC(C)c1nccn1C1CCCN(C(=O)c2ccc3c(c2)OCO3)C1 (configuration not stated) | 1.45 | -2.6 | 7.64 | -5.54 | 1.27 | 5.26 | 3.96 | 9.94 | 0 | -2.35 | -9.35
CNS(=O)(=O)c1cccc(CNc2nccc(C(F)(F)F)n2)c1 | -0.353 | 16.2 | 14.6 | -2.3 | 5.19 | -1.6 | 15.1 | 46.9 | -0.493 | 16.1 | -15.9
COCCCNC(=O)CN(C)C(=O)c1cc(C)ccc1N(C)C(C)C | -2.35 | 10.8 | -5.29 | 6.07 | 0.65 | -3.88 | 0 | 5.31 | 1.98 | 13.4 | -2.86
Cc1cc(C)n(C2CN(CC(=O)N3CCOCC3)C2)n1 | -2.95 | 1.27 | 6.75 | 3.92 | 0.103 | 3.66 | 11.2 | -2 | 10.4 | 7.59 | 0.125
CC(c1nc(C2CC2)no1)N1CCN(CCOCC(F)(F)F)CC1 (configuration not stated) | -1.74 | -2.7 | -7.35 | 10.2 | 1.95 | -0.185 | 1.08 | 21 | 2.97 | 11 | 1.39
CSc1ncc(C(=O)N2C[C@H]3CC[C@@H]2CN(Cc2ccccc2)C3)cn1 | 0.697 | 2.74 | 22.7 | -2.06 | -6.66 | 2.27 | 11 | 4.63 | 6.45 | 10 | 0.291
Cc1cccc(OCCNC(=O)CN2CCCC2Cn2cccn2)c1 (configuration not stated) | -2.54 | -5.26 | -4.16 | 6.34 | 4.95 | -4.32 | -0.931 | -9.42 | 5.42 | 11.1 | -3.56
CCC1=N[C@@]2(CC[C@@H]3CN(C(=O)Nc4ccc(F)cc4)C[C@@H]32)C(=O)N1 | -5.91 | 5.41 | -0.761 | -2.41 | 7.42 | -2.5 | 13.1 | -26.3 | 7.92 | 8.54 | -6.29
CCOC(=O)N1CCN(Cc2ccc(OCc3nccn3C)cc2)CC1 | -5.3 | 23.4 | 3.48 | -0.124 | 0.562 | 1.42 | 13.7 | 11.1 | 9.71 | 14.6 | -7.78
Cc1ncc(CNC(=O)CCOc2ccccc2)c(C2CCCN2C)n1 (configuration not stated) | -0.839 | -1.35 | 18.7 | 7.48 | -6.32 | 3.02 | 6.08 | 12.3 | 1.07 | 1.3 | -1.9
CCOCCn1nc(C)cc1C(=O)N1CC[C@](C)(O)[C@H](C)C1 | -5.83 | 5.41 | -0.231 | 3.85 | -4.25 | -1.91 | 6.03 | -3.48 | 2.65 | 9.76 | -1.04
COc1nn(C)c2c1CCCN(C(=O)c1cc[nH]n1)C2 | -5.44 | -5.41 | 5.53 | 2.19 | -4.4 | -0.319 | 22.3 | -1.16 | -11.9 | -12.8 | 6.55
